Test [1] can be described thus: small molecules captured by biotinylated probe aFSTL3 – biochemical, small-molecule microarray, fluorescence 635/667, stem cell growth factor project, primary screen (AID 1064).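 Note: measures binding of the biotinylated anti-FSTL3 antibody to printed compounds.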 The following applies: higher = more signal.
Test [2] in a line: binders from COS7 lysate, DM2A8 probe, primary screen, torsin A project, cell lysate, small-molecule microarray, fluorescence 635/667 (AID 1065). As to conditions: higher = more signal, COS7 lysate expressing mutant human TOR1A.
Test [3] is described as follows: small molecules captured by biotinylated probe aFGF2 – biochemical, small-molecule microarray, fluorescence 635/667, stem cell growth factor project, primary screen (AID 1067).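 Note: measures binding of biotinylated aFGF2 protein to printed compounds on slides; z-score merges feature fluorescence and signal-to-noise across triplicate slides.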 As to conditions: higher = more signal.
A short description of test [4]: small molecules captured by biotinylated probe aFGF10 – biochemical, small-molecule microarray, fluorescence 635/667, stem cell growth factor project, primary screen (AID 1071).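 Note: score merges 667 nm spot intensity and signal to noise from triplicate slides.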 The following applies: higher = more signal.
For test [5], the target named is Neurogenic locus notch homolog protein 2 (Homo sapiens) (UniProt Q04721). As to the kind of experiment: small molecules binding Notch2 protein – biochemical, small-molecule microarray, 635 nm fluorescence, stem cell growth factors, primary screen (AID 1073). The following applies: higher = more signal.
For test [6], the target named is Pro-neuregulin-1, membrane-bound isoform (Homo sapiens) (UniProt Q02297). As to the kind of experiment: small molecules binding neuregulin-1 protein – biochemical, small-molecule microarray, fluorescence 635/667, psychiatric disease protein project, primary screen (AID 1075).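 Note: score combines 667 nm spot fluorescence with signal to noise.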 The following applies: NRG1 binding, 635 nm fluorescence, higher = more signal.
Sequence of Pro-neuregulin-1, membrane-bound isoform (Homo sapiens) (Q02297 whole entry, looked up, the tested form may be a part, canonical isoform): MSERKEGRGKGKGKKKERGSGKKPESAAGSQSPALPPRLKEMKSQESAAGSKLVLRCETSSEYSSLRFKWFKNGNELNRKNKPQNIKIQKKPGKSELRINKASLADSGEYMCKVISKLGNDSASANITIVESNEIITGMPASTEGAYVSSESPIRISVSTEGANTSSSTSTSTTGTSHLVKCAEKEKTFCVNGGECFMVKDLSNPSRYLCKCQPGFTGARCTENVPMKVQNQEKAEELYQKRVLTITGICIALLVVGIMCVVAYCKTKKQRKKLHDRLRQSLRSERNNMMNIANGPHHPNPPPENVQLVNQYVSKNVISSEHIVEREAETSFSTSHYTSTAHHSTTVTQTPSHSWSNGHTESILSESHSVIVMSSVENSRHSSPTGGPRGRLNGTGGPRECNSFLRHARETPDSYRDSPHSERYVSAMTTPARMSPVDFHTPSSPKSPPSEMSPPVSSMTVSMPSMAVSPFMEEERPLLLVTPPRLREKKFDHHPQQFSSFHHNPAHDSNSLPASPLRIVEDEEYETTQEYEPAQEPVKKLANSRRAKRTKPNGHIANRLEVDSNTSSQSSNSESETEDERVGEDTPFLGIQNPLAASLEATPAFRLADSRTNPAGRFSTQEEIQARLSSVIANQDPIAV
Test [7] concerns Neuregulin-1 EGF-like domain. Briefly: small molecules binding NRG1 EGF domain – biochemical, small-molecule microarray, 635 nm fluorescence, primary screen (AID 1081).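 Note: binding of the protein to compounds printed on small-molecule microarray slides.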 As to conditions: higher = more signal.
The nature of test [8]: FRG1 expression reporter modulators in myotubes – cell-based, C2C12 myotubes, firefly/Renilla luciferase, luminescence, FRG1 inhibition for FSHD, primary screen (AID 1084). As to conditions: FRG1 promoter luciferase, higher = more signal, called active from +8 up or from −8 down.
A short description of test [9]: small molecules captured by biotinylated probe aFST – biochemical, small-molecule microarray, fluorescence 635/667, stem cell growth factor project, primary screen (AID 1086).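 Note: score merges 667 nm fluorescence with signal-to-noise of each printed compound spot.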 The following applies: higher = more signal.
A short description of test [10]: binders of probe aHhip on microarray, primary screen, stem cell growth factor project, biochemical, small-molecule microarray, fluorescence 635/667 (AID 1087).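 Note: score merges spot fluorescence at 667nm with spot signal to noise ratio.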 As to conditions: higher = more signal.
Test [11] deals with PRMT1 (protein arginine N-methyltransferase 1). As to the kind of experiment: small molecules binding arginine methyltransferase PRMT1 – biochemical, small-molecule microarray, 635 nm fluorescence, primary screen (AID 1088).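 Note: binding of Prmt1 protein to compounds spotted on small-molecule microarray slides.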 The following applies: higher = more signal.
Test [12] can be described thus: growth effects on S. cerevisiae YJM789 – YJM789 clinical isolate, OD600, 24 h, basal, primary screen (AID 1089).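 Note: growth of clinical yeast isolate S. cerevisiae YJM 789 seeded 1000 cells per well; test concentration not given here.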 The following applies: higher = more signal, called active from +8 up or from −8 down.
Test [13] is described as follows: S. pombe growth modifiers, basal conditions – strain 972, OD600, 24 h, no modulator, primary screen (AID 1090).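 Note: basal condition with compound alone and no growth modifier present; test concentration not given here.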 The following applies: S. pombe 972 growth, higher = more signal, called active from +8 up or from −8 down.
Test [14] can be described thus: budding yeast growth modifiers under rapamycin – strain BY4716, OD600, 96 h, primary screen (AID 1091). Note: test concentration not given here. The following applies: S. cerevisiae BY4716 + rapamycin, higher = more signal, called active from +8 up or from −8 down.
The target of test [15] is Torsin-1A-interacting protein 2 (Homo sapiens) (UniProt Q8NFQ8). As to the kind of experiment: small molecules binding lysate-expressed LULL1 – cell lysate, human LULL1 lysate, 635/667 nm fluorescence, primary screen (AID 1092).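 Note: probe is lysate of COS7 cells overexpressing human LULL1; score merges per-feature 667 nm fluorescence with signal-to-noise.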 The following applies: small-molecule microarray, hLULL1 lysate binding, 635 nm fluorescence; higher = more signal.
Sequence of Torsin-1A-interacting protein 2 (Homo sapiens) (Q8NFQ8 whole entry, looked up): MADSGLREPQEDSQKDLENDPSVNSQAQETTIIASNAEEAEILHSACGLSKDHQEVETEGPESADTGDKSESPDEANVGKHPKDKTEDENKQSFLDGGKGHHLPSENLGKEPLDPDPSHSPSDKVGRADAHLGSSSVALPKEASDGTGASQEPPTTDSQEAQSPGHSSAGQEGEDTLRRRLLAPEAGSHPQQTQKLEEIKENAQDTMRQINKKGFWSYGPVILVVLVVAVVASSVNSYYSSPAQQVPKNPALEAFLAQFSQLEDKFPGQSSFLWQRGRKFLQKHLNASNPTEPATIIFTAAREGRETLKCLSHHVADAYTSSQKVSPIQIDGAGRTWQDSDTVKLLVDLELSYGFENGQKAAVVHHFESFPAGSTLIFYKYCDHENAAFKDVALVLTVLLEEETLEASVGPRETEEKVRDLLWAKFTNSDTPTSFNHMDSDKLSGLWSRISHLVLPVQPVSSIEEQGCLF
The nature of test [16]: optical density change of DRC41 E. coli – strain DRC41, OD650, 24 h, E. coli filamentation project, primary screen (AID 1093).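 Note: MC1000 strain lacking acrAB efflux and sulA so SOS filamentation is blocked; test concentration not given here.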 As to conditions: E. coli DRC41 growth, higher = more signal, called active from +8 up or from −8 down.
Test [17] is described as follows: probe aLefty2 binding to arrayed compounds – biochemical, biotinylated probe, 635/667 nm fluorescence, primary screen (AID 1094).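 Note: score merges spot fluorescence near 667 nm with spot signal-to-noise ratio.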 As to conditions: small-molecule microarray, higher = more signal.
Test [18] concerns Noggin (protein binding on small-molecule microarray). As to the kind of experiment: small molecules binding Noggin protein – biochemical, 635/667 nm fluorescence, primary screen (AID 1095).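 Note: score merges 667 nm feature fluorescence with signal to noise over triplicate slides.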 The following applies: 635 nm fluorescence, higher = more signal.
The target in test [19] is Neurogenic locus notch homolog protein 3 (Homo sapiens) (UniProt Q9UM47). Briefly: small molecules binding NOTCH3 protein – biochemical, 635/667 nm fluorescence, primary screen (AID 1096). The following applies: small-molecule microarray, 635 nm fluorescence, higher = more signal.
Sequence of Neurogenic locus notch homolog protein 3 (Homo sapiens) (Q9UM47 whole entry, looked up): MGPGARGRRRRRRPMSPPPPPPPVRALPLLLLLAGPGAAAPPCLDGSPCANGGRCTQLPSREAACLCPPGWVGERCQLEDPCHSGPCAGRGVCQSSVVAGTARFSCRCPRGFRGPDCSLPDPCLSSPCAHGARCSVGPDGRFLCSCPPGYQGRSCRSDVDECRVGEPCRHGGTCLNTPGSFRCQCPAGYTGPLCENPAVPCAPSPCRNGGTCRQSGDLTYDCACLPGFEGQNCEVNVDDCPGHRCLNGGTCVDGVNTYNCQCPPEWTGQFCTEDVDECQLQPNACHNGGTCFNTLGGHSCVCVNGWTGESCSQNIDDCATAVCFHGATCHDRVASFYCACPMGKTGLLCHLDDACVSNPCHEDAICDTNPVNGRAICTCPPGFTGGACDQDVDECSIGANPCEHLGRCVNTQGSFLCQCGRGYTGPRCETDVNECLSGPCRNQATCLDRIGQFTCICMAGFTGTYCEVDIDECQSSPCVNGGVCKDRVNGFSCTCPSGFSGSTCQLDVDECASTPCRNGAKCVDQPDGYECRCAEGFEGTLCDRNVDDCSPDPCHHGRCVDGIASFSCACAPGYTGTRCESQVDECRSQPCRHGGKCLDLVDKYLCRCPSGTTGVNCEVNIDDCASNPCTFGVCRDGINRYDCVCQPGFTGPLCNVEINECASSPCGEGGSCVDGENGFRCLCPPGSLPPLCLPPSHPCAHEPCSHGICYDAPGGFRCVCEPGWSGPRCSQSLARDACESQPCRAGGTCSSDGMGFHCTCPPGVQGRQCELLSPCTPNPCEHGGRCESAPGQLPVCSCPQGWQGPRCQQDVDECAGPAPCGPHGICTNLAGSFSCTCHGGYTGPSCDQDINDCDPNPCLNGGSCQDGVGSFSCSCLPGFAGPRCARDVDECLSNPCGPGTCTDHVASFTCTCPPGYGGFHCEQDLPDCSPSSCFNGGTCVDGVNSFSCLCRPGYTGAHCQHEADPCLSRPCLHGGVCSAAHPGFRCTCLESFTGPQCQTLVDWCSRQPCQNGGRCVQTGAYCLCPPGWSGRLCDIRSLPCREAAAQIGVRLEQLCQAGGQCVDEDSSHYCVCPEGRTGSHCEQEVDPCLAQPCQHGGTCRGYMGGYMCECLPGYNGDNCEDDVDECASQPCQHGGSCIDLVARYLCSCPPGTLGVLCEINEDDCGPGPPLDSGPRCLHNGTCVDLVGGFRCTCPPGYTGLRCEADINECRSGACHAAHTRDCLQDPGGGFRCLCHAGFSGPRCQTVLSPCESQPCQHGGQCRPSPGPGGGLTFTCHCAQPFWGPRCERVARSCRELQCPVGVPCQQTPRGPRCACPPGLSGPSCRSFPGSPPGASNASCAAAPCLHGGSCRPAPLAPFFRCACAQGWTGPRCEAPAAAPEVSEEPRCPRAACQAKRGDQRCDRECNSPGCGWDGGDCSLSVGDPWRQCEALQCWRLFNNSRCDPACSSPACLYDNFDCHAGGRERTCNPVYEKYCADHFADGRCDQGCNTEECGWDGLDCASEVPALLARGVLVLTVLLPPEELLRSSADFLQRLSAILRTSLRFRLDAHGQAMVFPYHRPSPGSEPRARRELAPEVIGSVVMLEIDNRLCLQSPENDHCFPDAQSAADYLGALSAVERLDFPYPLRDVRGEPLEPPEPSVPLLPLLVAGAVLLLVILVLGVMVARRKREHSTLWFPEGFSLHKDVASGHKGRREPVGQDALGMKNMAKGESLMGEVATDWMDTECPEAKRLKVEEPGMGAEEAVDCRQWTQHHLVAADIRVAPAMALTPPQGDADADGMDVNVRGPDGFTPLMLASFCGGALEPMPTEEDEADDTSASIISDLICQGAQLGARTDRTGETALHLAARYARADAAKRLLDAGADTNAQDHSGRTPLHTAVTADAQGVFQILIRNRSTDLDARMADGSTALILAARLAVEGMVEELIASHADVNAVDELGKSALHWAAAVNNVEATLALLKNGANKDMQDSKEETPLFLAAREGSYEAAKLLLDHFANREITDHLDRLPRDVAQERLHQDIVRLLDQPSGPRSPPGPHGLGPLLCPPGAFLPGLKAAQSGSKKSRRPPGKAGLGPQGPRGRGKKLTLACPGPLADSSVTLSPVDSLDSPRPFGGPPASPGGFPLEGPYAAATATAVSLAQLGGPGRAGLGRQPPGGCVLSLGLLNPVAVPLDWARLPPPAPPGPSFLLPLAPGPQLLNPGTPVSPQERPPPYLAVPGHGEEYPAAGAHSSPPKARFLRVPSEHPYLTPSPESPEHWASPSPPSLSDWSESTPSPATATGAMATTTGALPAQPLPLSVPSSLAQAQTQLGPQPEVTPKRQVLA
Test [20] in a line: probe aEGFR binding to arrayed compounds – biochemical, biotinylated probe, 635/667 nm fluorescence, primary screen (AID 1097).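 Note: probe is a biotinylated anti-EGFR antibody binding compounds printed on slides; score combines fluorescence near 667 nm and signal to noise of each spot.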 The following applies: small-molecule microarray, higher = more signal.

Calls of active or inactive are those of the source.

For `COc1cc(OC)c(C(O)C2C=CC3C(=O)N(C)C(=O)C3N2NC(=O)OC(C)(C)C)cc1Br` (stereo not given), the composite z-score in test [1] is 0.411; in [2], -0.381; in [3], 0.232; in [4], 0.843; in test [5], 1.76; in [6], 1.85. Moreover, the composite z-score amounted to 1.37 in test [7]; 1.84 in test [9]; 0.0522 in test [10]; 1.54 in test [11]; 3.39 in test [15]; 0.368 in test [17]. Moreover, the composite z-score in [18] stood at 0.137; in test [19], 1.02; in test [20] it was 0.128. In addition, the z-score in [8] is -0.612 (inactive); in test [12], 0.24 (inactive); in test [13] it was -0.324 (inactive); in test [14], 0.828 (inactive); in test [16] it was -0.188 (inactive).
`CN(C)c1ccc(C(O)C2C=CC3C(=O)N(c4ccccc4)C(=O)C3N2Nc2ccc([N+](=O)[O-])cc2)cc1` (stereo not given): the composite z-score was found to be 0.155 in test [1]; 0.456 in test [2]; 0.0495 in test [3]; 0.551 in [4]; 1.52 in [5]; 1.42 in test [6]. In addition, the composite z-score came to 1.14 in test [7]; 1.63 in [9]; 0.0373 in [10]; 1.44 in [11]; 2.98 in [15]; 0.401 in [17]. Besides, the composite z-score in test [18] was 0.037; in [19] it was 1.13; in test [20] it was -0.0234. The z-score is 0.975 (inactive) in [8]; 0.0475 (inactive) in [12]; -1.3 (inactive) in test [13]; 2.39 (inactive) in test [14]; -0.564 (inactive) in test [16].
For `CCCCCCc1nc(C2CC2)cc2c1[Si](C(C)C)(C(C)C)O[C@H]2c1ccccc1`, the composite z-score in test [1] was 0.0483; in test [2], 0.122; in test [3], -0.0286; in [4] it was 0.698; in test [5] it was 0.516; in [6] it was -0.37. The composite z-score was -0.903 in [7]; 0.177 in [9]; -0.0618 in [10]; -0.147 in [11]; -0.624 in [15]; -0.0798 in test [17]. Further, the composite z-score in test [18] is 0.639; in test [19] it was 0.356; in test [20], 0.0122. Also, the z-score in test [8] is -0.136 (inactive); in test [12], -0.746 (inactive); in [13] it was -0.575 (inactive); in test [14], -0.513 (inactive); in test [16] it was -1.28 (inactive).
As to `COC(=O)[C@@]1(Cc2ccccc2N=[N+]=[N-])N=C(c2ccc(OCCCO)cc2)O[C@H]1c1ccccc1N=[N+]=[N-]`, the composite z-score in [1] was 0.663; in [2], 0.192; in test [3] it was 0.0131; in test [4], -0.0009; in [5], 0.648; in [6], 0.859. Moreover, the composite z-score in test [7] is 1.27; in test [9] it was 0.214; in test [10], -0.0123; in [11], 1.54; in [15], 2.05; in test [17] it was 0.258. Further, the composite z-score in [18] is 0.717; in [19], 0.647; in test [20], -0.0211. Besides, the z-score was -0.492 (inactive) in test [8]; -1.13 (inactive) in test [12]; -3.84 (inactive) in test [13]; 26.2 (active) in [14]; 1.51 (inactive) in test [16].
Regarding `N#Cc1ccc(NN2C(C(O)c3ccc(F)cc3)C=CC3C(=O)N(c4ccccc4)C(=O)C32)cc1` (stereo not given), the composite z-score was -0.28 in test [1]; -0.17 in test [2]; 0.183 in test [3]; -0.0175 in test [4]; 0.47 in [5]; 1.4 in [6]. Besides, the composite z-score is 1.07 in test [7]; 0.87 in test [9]; -0.353 in test [10]; 1.24 in test [11]; 3.21 in test [15]; -0.0477 in test [17]. The composite z-score in test [18] is -0.868; in test [19], 0.443; in [20], -0.257. For the same compound, the z-score was 0.0158 (inactive) in [8]; 0.537 (inactive) in test [12]; 2.45 (inactive) in test [13]; 2.57 (inactive) in test [14]; -0.538 (inactive) in test [16].
Consider `OCCCC1=CC(c2ccc(CN3CCCC3)cc2)N(Cc2sc3ccccc3c2Cl)CC1` (stereo not given), for which the composite z-score is 1.46 in test [1]; 0.41 in test [2]; -0.221 in [3]; 0.828 in [4]; 0.72 in test [5]; 0.65 in test [6]. Further, the composite z-score in test [7] was 1.27; in test [9] it was 0.0562; in test [10], 0.535; in [11] it was 1.2; in test [15] it was 1.22; in test [17], 0.0998. The values for the composite z-score in test [18], in test [19] and in test [20] were 0.895, 0.686 and 0.148, respectively. Also, the z-score is -0.475 (inactive) in test [8]; -0.72 (inactive) in [12]; -14.3 (active) in [13]; -0.628 (inactive) in [14]; -0.271 (inactive) in test [16].
Regarding `CCCCC(=C=CC[C@@H](O)c1ccccc1OCCO)C[C@@H](O)COCc1ccccc1`, the composite z-score is -0.0745 in [1]; 0.0282 in test [2]; -0.101 in test [3]; -0.333 in [4]; -0.768 in test [5]; 0.852 in [6]. Also, the composite z-score is 0.115 in [7]; -0.462 in test [9]; -0.201 in test [10]; 1.13 in test [11]; 1.91 in test [15]; -0.166 in [17]. In addition, the composite z-score in test [18] was 0.404; in test [19], 0.185; in [20] it was -0.209. In addition, the z-score in test [8] was -2.9 (inactive); in test [12], -1.69 (inactive); in test [13], -2.1 (inactive); in test [14] it was -1.26 (inactive); in [16], 1.31 (inactive).
`O=C1O[C@@H](c2ccccc2)[C@@H](c2ccccc2)N2[C@@H](c3ccccc3OCCO)[C@]3(C(=O)Nc4ccc(C#CCCO)cc43)[C@@H](C(=O)N3CCCCCCC3)[C@H]12`: the composite z-score in test [1] stood at 4.01; in test [2], 2.76; in test [3], 1.1; in [4], 1.47; in test [5] it was 1.83; in test [6], 2.86. The composite z-score amounted to 1.35 in test [7]; 3.89 in test [9]; 2.64 in [10]; 1.53 in test [11]; 5.16 in [15]; 1.99 in test [17]. Besides, the composite z-score amounted to 2.28 in test [18], 1.01 in [19] and 1.49 in test [20]. The z-score is -3.55 (inactive) in test [8]; 0.295 (inactive) in test [12]; -4.61 (inactive) in test [13]; 1.33 (inactive) in test [14]; -0.798 (inactive) in test [16].
With `[N-]=[N+]=Nc1ccccc1C[C@]1(C(N)=O)N=C(c2ccc(OCCCO)cc2)O[C@H]1c1ccccc1N=[N+]=[N-]`, the composite z-score in test [1] is 0.12; in [2] it was 0.902; in [3], 0.0598; in test [4], 1.05; in test [5], 1.23; in test [6] it was 1.42. For the same compound, the composite z-score in test [7] is 1.21; in test [9], 0.359; in test [10], -0.0237; in [11], 1.55; in test [15], 2.89; in [17], 0.546. In addition, the composite z-score is -0.306 in [18], 0.877 in test [19] and 0.701 in test [20]. For the same compound, the z-score in [8] was -1.08 (inactive); in [12], -0.376 (inactive); in test [13] it was -1.28 (inactive); in [14], -0.686 (inactive); in test [16] it was -0.436 (inactive).

Source of the values: PubChem BioAssay.
